Assay outcomes deposited in PubChem BioAssay by National Center for Advancing Translational Sciences (NCATS).
TDP1 cell noCPT: qHTS for Inhibitors of human tyrosyl-DNA phosphodiesterase 1 (TDP1): qHTS in cells in absence of CPT. DT40 Tdp1-/- hTDP1 cells, no CPT, ATP luminescence, 48 h. Potency, µM (series often up to 46.2 µM), for inactives: top-dose activity change, negative = growth inhibition, usual class: inhibitors. 15% of 420,000 active; note: potency is the fitted concentration of half-maximal effect; nearly all actives have a fitted effect of over 55% in size
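Cells were dispensed at 400 per well, compounds added by pin tool, plates incubated ≥48 hr at 37 °C, then CellTiter-Glo added for 30 min at room temperature before luminescence reading. Line: DT40 Tdp1-/- complemented with hTDP1; camptothecin omitted.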
IL-1B inflam inh: inflammasome signaling inhibition, IL-1 beta readout. activity change, % at 57.5 µM. AID 743279. 4.7% of 360,000 active. THP-1 LPS/ATP IL-1B secretion, AlphaLISA, 16 h; stronger effect = lower value; in the data active = activity change below about -50%; inconclusive = mostly about -30% to -49%
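Secreted IL-1B measured by AlphaLISA bead assay after 16 h compound exposure of THP-1 cells; compounds (final up to 57.5 uM) added 1 h before LPS (250 ng/mL) and ATP (1.25 mM) stimulation; lower signal means less secretion.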
HT1080NT lethal: kills 2HG-producing HT-1080-NT fibrosarcoma cells; HT-1080-NT fibrosarcoma viability, CellTiter-Glo ATP luminescence, 48 h; Potency, µM (series often up to 46.1 µM), for the others: at the highest dose activity, negative = less viability, usual class: cytotoxic; 1.6% of 360,000 active;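 note: NT is the 2HG producing partner of a matched IDH1 knockdown line; potency is the fitted concentration of half-maximal effect; 0% = DMSO-treated cells and -100% = media-only wells without cells; nearly all actives have a fitted effect of over 55% in size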
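A 48-hour cytotoxicity screen used HT-1080-NT cells plated 2 hours before compound delivery. ATP-based CellTiter-Glo luminescence measured viability, normalized to DMSO and no-cell controls.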
TDP1 cell CPT: growth inhibition of DT40 Tdp1-/-;hTDP1 cells with camptothecin (screen for TDP1 inhibitors); chicken DT40 Tdp1-/-;hTDP1 cells + 20 nM CPT, ATP luminescence, 48 h; Potency, µM (series often up to 46.2 µM), for inactives: at the top dose activity change, negative = growth inhibition, hits mostly inhibitors; 12% of 420,000 active; AID 686979; note: potency is the fitted concentration of half-maximal effect; nearly all actives have a fitted effect of over 55% in size
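Cell growth measured by CellTiter-Glo luminescence after a minimum 48 h, 37 C compound exposure with 20 nM CPT in Tdp1-knockout DT40 cells stably expressing hTDP1, seeded 400/well; qHTS titration format.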
HT1080 IDH1KD tx: HT-1080 IDH1 knockdown cell toxicity (counter line) | HT-1080 IDH1 knockdown viability, ATP luminescence, 48 h | Potency, µM (top dose mostly 46.1 µM), without a hit: at the highest dose activity, negative = toxicity, most hits filed as cytotoxic | 2% of 360,000 active;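 note: potency is the fitted concentration of half-maximal effect; 0% = DMSO wells and -100% = cell-free medium wells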
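CellTiter-Glo luminescence after 48 h compound exposure at 37 degrees C of IDH1-knockdown HT-1080 cells in 5% FBS RPMI. %Activity scaled between DMSO wells and cell-free media wells, with curves fitted and assigned curve classes.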
Starred values were filed as active, the others as inactive; ? = inconclusive; / = no result shown; [ ] = remark or other dose. Compounds with a hit are over-represented: about 19% of the library has one in this group of screens. Unless noted, calls come from the whole dose curve; as a rule, active = well fitted curve in the direction sought with a large enough effect; inconclusive = small, poorly fitted or top-dose-only effect, or another doubt; inactive = no such curve, though single readings can be large; an effect the other way counts as inactive or inconclusive. Unless noted, % is set by controls: 0 for no effect and ±100 for the full control effect.

SMILES	TDP1 cell noCPT	IL-1B inflam inh	HT1080NT lethal	TDP1 cell CPT	HT1080 IDH1KD tx
CC(C(=O)NC1CCCc2ccccc21)N1C(=O)C2CCCCC2C1=O (stereo unspecified)	14%	10	8%	3%	4%
COc1ccc(-c2sc3ccccc3c2/C=C/c2ccc(OC)c(OC)c2)cc1	-16%	-6	0%	-21%	-3%
CC(C)c1ccc(NC(=O)C(c2ccccc2)N2CCN(C(=O)c3ccco3)CC2)cc1 (stereo unspecified)	18µM*	?	-13%	?	-23%
Cn1c(=O)c2cc(NC(=S)NC3CCCCC3)ccc2n1Cc1ccc(Cl)cc1	23µM*	-57*	-26%	?	-18%
COc1ccc(C)cc1NC(=O)CSc1nnc2ccc(-c3cccnc3)nn12	1%	-13	-4%	1%	1%
COc1ccc(-c2cc(C(F)(F)F)n3nc(C(=O)N4CCCCC4)cc3n2)cc1OC	18µM*	?	1%	18µM*	-6%
COc1cc(-c2noc(C)c2C#CC2(N)CCCCC2)cc(OC)c1OC	?	-13	-23%	?	-23%
O=C(N[C@H](CO)c1ccccc1)[C@H]1O[C@@H](n2ccc(=O)[nH]c2=O)[C@H](O)[C@@H]1O	3%	28	0%	-8%	-1%
O=P(CCc1ccccc1)(c1ccccc1)c1ccccc1	-22%	0	-16%	-2%	-16%
COc1ccc(-c2cc(C(=O)NCC3CCCCC3)[nH]n2)c(C)c1	?	-9	4%	?	7%
Cc1ccsc1/C=N/N=C/c1sccc1C	?	8	0%	-16%	1%
COc1ccc(C)cc1NC(=O)c1sc2nc(C)nc(N3CCOCC3)c2c1C	?	15	-1%	6%	6%
CCc1cc2c(=O)n(Cc3ccco3)c(SCc3c(C)noc3C)nc2s1	2.9µM*	-5	?	5.8µM*	15µM*
O=C(CSc1nccc2ccccc12)N1CCN(Cc2ccc3c(c2)OCO3)CC1	?	-81*	-14%	?	-5%
CCN(CC)c1ccc(NC(=O)c2cccn2-c2nnc(N3CCCCC3)s2)c(C)c1	5.8µM*	/	/	5.2µM*	/
O=C(Cc1ccccc1)Nc1sc2c(c1C(=O)Nc1ccccc1Cl)CCC2	-15%	/	/	0%	/
Cc1ccc(C(=O)Nc2cccc(C(=O)NC3CCCC3)c2)cc1	16µM*	-10	-3%	?	-20%
C=C(C)[C@@H]1CC=C(CN2CCC(N3CCC(C(=O)N4CCCC4)CC3)CC2)CC1	21µM*	-62*	18µM*	21µM*	21µM*
CCC1CN(C(=O)N2CCC(C(=O)NCCc3ccc(C)cc3)CC2)c2ccccc2O1 (stereo unspecified)	21µM*	/	/	?	/
COc1ccc(-c2ccc3nnc(SCC(=O)NCC4CCCO4)n3n2)cc1 (stereo unspecified)	-21%	-4	5%	-7%	4%
CC(C)C(NC(=O)c1ccccc1F)C(=O)NCCc1ccccn1 (stereo unspecified)	-2%	24	8%	2%	1%
O=C(c1ccncc1)N1c2ccccc2Sc2ccccc21	9.2µM*	2	?	21µM*	-12%
COc1cc(C2Nc3ccc4ncccc4c3C3=C2C(=O)CCC3)cc(OC)c1O (stereo unspecified)	5.2µM*	23	16µM*	5.2µM*	8.2µM*
Cc1nc(Oc2ccc(S(=O)(=O)N3CCOCC3)cc2Cl)c2c3c(sc2n1)CCCC3	?	-52*	10%	?	2%
CC(C)CN(C(=O)Cn1nnc(-c2ccc(F)cc2)n1)C1CCS(=O)(=O)C1 (stereo unspecified)	-7%	-16	1%	-12%	0%
SMILES	TDP1 cell noCPT	IL-1B inflam inh	HT1080NT lethal	TDP1 cell CPT	HT1080 IDH1KD tx
Nc1nnnn1/N=C/C(Br)=C/c1ccccc1	0.58µM*	-93*	-30%	0.46µM*	9.2µM*
COc1ccc(/C(N)=N/OC(=O)CSc2ccccc2)cc1OC	-28%	?	8%	-3%	18%
COc1ccc(-c2nnc(NC(=O)c3ccc(S(=O)(=O)N4CCc5ccccc5C4)cc3)o2)cc1	4.5µM*	6	?	4.5µM*	-19%
CN(c1ccccc1)S(=O)(=O)c1ccc(C(=O)NCc2ccco2)cc1	16µM*	9	-5%	?	-9%
Cc1ccc(NC(=O)C2(C)Cc3ccccc3C(=O)O2)cc1 (stereo unspecified)	-27%	-10	12%	1%	0%
CCCOc1ccc(CC2C(=O)Nc3ccc(Br)cc32)cc1 (stereo unspecified)	18µM*	/	/	?	/
CN(C)CCCC1(c2ccc(F)cc2)OCc2cc(C#N)ccc21 (stereo unspecified)	?	-16	?	-29%	?
CCCCNC(=O)c1sc2ncnc(NCC3CCCO3)c2c1C (stereo unspecified)	-14%	/	/	20%[9.04 µM]	/
C=CCN(C(=O)Cn1nc(C)n2c(cc3cc(C)ccc32)c1=O)c1ccccc1	?	-20	-4%	?	-1%
N=c1c2ccccc2nnn1-c1cccc(C(F)(F)F)c1	-29%	-15	?	-17%	6%
Cc1ccc(-c2cccc(CN3CCN(C4CCN(C(C)C)CC4)C(CCO)C3)c2)o1 (stereo unspecified)	7.3µM*	?	?	?	?
O=C(CCCN1C(=O)/C(=C/c2ccccc2)SC1=S)Nc1ccc(C(=O)O)c(O)c1	-17%	10	-1%	6%	2%
CCOc1ccc2c(c1)S/C(=C\c1cccs1)C(=O)N2	?	10	?	?	?
O=C(NCc1cccnc1)c1ccc2c(c1)OCO2	3%	0	-2%	-6%	2%
Cc1ccc2c(c1)C(c1ccc(F)cc1)N(C(=O)c1ccccc1Br)CC(=O)N2 (stereo unspecified)	-20%	5	-1%	-19%	?
CCCCCCCCCCCCCCCC[n+]1ccc(/C=C/c2c[nH]c3ccccc23)c2ccccc21	14µM*	/	/	5µM*	/
CCc1nc(SCC(=O)c2ccc(Cl)s2)c2oc3ccccc3c2n1	-25%	2	-9%	-26%	-8%
CCc1ccc(N2CN(CCc3ccccc3)CNC2=S)cc1	29µM*	18	-2%	?	0%
CCC(C)C(NC(=O)C1CCC(C)CC1)C(=O)Nc1ccc(OC)cc1OC (stereo unspecified)	-17%	0	6%	?	11%
CCOc1ccccc1CNc1ccc(O)cc1	?	38	23µM*	16µM*	?
O=C(Cc1ccccc1)N[C@@H]1c2ccccc2CC[C@@H]1OCc1ccccc1	-18%	-24	0%	-23%	-4%
